# Data taken from the supplement of paper PMC7724964.
# T1: DVL2 416-511 DEP (domain begin residue: 416, domain end residue: 511), O14641
# T1 chain: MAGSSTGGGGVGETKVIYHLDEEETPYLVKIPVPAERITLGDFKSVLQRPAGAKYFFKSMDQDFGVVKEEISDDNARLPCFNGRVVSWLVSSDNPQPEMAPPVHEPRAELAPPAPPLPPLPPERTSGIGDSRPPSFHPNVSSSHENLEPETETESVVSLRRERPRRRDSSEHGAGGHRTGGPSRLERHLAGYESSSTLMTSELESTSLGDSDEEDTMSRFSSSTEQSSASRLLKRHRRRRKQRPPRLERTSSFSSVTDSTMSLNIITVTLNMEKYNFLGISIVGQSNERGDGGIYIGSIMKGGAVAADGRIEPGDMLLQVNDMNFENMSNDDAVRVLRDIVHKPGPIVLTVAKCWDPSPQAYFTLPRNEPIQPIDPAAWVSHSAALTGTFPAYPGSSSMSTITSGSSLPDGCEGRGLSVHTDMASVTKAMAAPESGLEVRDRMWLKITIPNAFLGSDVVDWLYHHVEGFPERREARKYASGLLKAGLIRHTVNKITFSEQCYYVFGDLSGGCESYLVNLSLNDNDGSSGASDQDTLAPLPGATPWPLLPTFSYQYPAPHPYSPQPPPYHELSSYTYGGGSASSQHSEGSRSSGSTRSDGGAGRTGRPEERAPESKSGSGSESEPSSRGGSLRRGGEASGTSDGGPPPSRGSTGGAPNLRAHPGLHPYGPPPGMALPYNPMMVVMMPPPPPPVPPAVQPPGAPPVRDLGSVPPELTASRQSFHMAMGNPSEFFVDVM
# T2: DVL1 406-503 DEP (domain begin residue: 406, domain end residue: 503), O14640
# T2 chain: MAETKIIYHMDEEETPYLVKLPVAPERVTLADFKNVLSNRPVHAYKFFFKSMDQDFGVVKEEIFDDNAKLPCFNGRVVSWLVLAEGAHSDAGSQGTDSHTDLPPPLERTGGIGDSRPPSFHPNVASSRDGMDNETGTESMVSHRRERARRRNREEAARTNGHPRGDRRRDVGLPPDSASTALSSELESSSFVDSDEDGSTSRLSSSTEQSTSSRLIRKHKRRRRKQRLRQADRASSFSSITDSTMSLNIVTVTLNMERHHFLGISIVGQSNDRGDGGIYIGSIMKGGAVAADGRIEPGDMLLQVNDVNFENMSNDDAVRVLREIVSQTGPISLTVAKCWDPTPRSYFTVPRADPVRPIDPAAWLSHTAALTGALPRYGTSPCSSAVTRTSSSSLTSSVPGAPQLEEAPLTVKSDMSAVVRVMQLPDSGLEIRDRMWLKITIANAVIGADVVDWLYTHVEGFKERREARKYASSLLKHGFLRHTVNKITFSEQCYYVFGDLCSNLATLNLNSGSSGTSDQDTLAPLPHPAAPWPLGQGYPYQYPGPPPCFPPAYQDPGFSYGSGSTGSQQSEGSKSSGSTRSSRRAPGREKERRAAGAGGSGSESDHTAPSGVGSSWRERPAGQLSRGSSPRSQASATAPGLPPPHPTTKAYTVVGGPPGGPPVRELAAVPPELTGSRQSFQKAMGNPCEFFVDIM
# T3: DOK3 213-322 IRS (domain begin residue: 213, domain end residue: 322), Q7L591
# T3 chain: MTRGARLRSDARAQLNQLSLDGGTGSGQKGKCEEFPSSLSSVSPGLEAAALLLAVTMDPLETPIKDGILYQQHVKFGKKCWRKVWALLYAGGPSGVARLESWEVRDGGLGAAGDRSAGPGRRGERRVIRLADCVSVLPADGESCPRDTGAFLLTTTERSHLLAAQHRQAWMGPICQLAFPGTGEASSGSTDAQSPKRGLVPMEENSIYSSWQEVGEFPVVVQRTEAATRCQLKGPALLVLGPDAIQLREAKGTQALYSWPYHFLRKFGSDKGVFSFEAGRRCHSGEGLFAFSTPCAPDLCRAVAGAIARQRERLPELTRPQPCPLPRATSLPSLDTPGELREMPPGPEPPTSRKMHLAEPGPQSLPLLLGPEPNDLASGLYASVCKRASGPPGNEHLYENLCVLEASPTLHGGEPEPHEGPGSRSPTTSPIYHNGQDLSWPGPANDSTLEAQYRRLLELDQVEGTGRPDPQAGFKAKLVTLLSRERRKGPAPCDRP
# T4: DOK7 105-219 IRS (domain begin residue: 105, domain end residue: 219), Q18PE1
# T4 chain: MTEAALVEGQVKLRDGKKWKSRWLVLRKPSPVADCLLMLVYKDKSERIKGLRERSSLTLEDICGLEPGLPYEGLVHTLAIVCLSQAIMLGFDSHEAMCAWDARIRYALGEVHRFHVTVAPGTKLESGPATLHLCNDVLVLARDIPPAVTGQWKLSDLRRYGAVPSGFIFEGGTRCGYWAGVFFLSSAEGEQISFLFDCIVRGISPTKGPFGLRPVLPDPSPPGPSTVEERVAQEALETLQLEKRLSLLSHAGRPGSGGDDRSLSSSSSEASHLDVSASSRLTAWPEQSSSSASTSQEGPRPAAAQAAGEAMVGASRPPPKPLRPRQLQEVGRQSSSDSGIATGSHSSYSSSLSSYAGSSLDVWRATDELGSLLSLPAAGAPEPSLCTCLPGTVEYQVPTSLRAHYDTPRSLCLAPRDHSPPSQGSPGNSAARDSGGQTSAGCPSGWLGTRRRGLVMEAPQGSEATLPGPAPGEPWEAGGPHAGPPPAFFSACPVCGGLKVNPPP
# T5: DOK2 146-252 IRS (domain begin residue: 146, domain end residue: 252), O60496
# T5 chain: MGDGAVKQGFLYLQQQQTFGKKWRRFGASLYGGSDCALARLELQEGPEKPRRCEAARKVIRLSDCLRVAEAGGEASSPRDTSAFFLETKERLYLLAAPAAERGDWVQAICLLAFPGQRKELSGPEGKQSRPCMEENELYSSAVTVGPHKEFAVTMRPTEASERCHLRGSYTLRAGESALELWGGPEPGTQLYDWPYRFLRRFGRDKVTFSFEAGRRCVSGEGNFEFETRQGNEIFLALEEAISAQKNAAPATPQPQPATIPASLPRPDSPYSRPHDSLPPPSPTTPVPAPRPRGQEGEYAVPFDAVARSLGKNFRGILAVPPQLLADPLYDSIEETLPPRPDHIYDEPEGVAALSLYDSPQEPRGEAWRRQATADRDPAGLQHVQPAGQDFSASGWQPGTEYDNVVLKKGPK
# T6: DVL3 407-503 DEP (domain begin residue: 407, domain end residue: 503), Q92997
# T6 chain: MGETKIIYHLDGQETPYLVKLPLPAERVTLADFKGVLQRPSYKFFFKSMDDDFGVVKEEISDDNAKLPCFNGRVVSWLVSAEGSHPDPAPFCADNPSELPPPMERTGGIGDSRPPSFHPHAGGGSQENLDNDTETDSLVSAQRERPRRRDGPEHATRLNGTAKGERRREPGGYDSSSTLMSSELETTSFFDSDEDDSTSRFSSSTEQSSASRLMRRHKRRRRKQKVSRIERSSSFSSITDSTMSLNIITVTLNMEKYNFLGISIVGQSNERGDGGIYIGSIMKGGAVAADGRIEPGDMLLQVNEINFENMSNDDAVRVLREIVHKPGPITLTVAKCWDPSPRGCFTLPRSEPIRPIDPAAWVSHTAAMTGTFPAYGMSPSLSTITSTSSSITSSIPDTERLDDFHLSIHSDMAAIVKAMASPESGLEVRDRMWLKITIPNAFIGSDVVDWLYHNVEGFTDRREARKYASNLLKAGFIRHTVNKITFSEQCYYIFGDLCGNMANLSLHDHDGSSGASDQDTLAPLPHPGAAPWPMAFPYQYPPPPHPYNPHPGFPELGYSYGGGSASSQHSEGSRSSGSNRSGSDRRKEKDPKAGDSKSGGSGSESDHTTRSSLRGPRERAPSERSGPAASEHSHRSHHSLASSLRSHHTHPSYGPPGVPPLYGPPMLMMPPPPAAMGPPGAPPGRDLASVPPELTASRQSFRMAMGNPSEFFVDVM
# Assays:
# Assay in all cases: phage ELISA signal ratio (GST-PRM binding over GST background); higher = stronger binding of peptide-phage to the PRM
# [1] = molecular target: T1, DVL2 416-511 DEP (domain begin residue: …
# In short: (§1)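 Human peptide recognition domains were expressed in 96-well plates as fusions to the C-terminus of glutathione S-transferase (GST) and selected against an M13 phage library displaying randomized hexadecapeptides, cysteine-free and glycine-flanked, on the gene-8 major coat protein. Five selection rounds were run, and approximately 48 individual clones from rounds 4 and 5 were tested by phage ELISA. Each value is the ELISA signal on the GST-domain fusion divided by the signal on GST alone. Positive clones were sequenced.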
# [2] = molecular target: DOK4 130-237 IRS (domain begin residue: 130, domain end residue: 237), Q8TEW6
# Sequence of DOK4 130-237 IRS (domain begin residue: 130, domain end residue: 237), Q8TEW6 (Q8TEW6 whole entry): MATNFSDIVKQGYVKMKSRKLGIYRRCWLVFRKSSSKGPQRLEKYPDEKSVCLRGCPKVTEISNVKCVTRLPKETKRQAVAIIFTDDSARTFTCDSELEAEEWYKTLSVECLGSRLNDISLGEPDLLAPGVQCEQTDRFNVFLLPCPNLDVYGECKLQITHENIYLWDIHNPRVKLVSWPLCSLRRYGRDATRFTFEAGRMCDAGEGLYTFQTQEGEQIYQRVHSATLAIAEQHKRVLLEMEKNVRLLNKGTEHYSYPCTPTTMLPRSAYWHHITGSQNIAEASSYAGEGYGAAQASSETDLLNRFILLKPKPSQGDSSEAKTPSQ
# In short: as §1
# [3] = molecular target: DOK5 130-237 IRS (domain begin residue: 130, domain end residue: 237), Q9P104
# In short: as §1
# [4] = molecular target: T2, DVL1 406-503 DEP (domain begin residue: …
# In short: as §1
# [5] = molecular target: DYNLL1 1-89 Dynein_light (domain begin residue: 1, domain end residue: 89), P63167
# Sequence of DYNLL1 1-89 Dynein_light (domain begin residue: 1, domain end residue: 89), P63167 (P63167 whole entry): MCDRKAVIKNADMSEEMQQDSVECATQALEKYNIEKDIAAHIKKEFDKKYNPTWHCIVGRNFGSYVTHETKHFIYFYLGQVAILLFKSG
# In short: as §1
# [6] = molecular target: T3, DOK3 213-322 IRS (domain begin residue: …
# In short: as §1
# [7] = molecular target: T4, DOK7 105-219 IRS (domain begin residue: …
# In short: as §1
# [8] = molecular target: T5, DOK2 146-252 IRS (domain begin residue: …
# In short: as §1
# [9] = molecular target: T6, DVL3 407-503 DEP (domain begin residue: …
# In short: as §1
binder,measurement,setting,value
MWYWDPGENTAIWVEQ,phage ELISA signal ratio,[1],22.1
YETPEPQWLWVMNPIH,phage ELISA signal ratio,[2],14.6
DWVWTIPFEQVFSEVM,phage ELISA signal ratio,[3],4.96
WEWQFWQDYMAQFPSE,phage ELISA signal ratio,[4],3.48
SQTEWDWLEREWKPSI,phage ELISA signal ratio,[5],19.4
KWMIDLTDWEAYWVPS,phage ELISA signal ratio,[1],26.7
PEQMEYWTWSPLHVSQ,phage ELISA signal ratio,[2],13.1
VWEEVMTMEQWQWHNF,phage ELISA signal ratio,[6],5.77
FETTWVLENGWWLPQA,phage ELISA signal ratio,[7],9.36
PETPYFSDGMWWWVKP,phage ELISA signal ratio,[1],28.8
DLDFMWWDNPVHETDL,phage ELISA signal ratio,[8],16.8
EWMWMDNPGFHMTEAT,phage ELISA signal ratio,[8],13.6
GVGWAKQIEWTVSPMM,phage ELISA signal ratio,[3],3.95
VQTDWYGVDGFWVPVL,phage ELISA signal ratio,[5],18.1
QAVPMWQDEHGYWWWN,phage ELISA signal ratio,[1],33.3
LQTPDWMWAPNVLESM,phage ELISA signal ratio,[5],6.16
GHNEIMTIQQHATWLY,phage ELISA signal ratio,[6],5.54
WPEGIKYTWVKEHETE,phage ELISA signal ratio,[2],8.42
HLTGQEGDWIWHWLEN,phage ELISA signal ratio,[8],10.4
IEWTHTNWEWNKMETQ,phage ELISA signal ratio,[2],11.9
VFWENQHWMQDLNPEW,phage ELISA signal ratio,[1],26.1
TQTGMWDETDSREHWD,phage ELISA signal ratio,[5],11.5
MWFWNLDEAMPIWTAM,phage ELISA signal ratio,[1],13.3
TQTPVWGMDGWMWVTV,phage ELISA signal ratio,[5],19.5
VHWTLQSVTDWKWVPQ,phage ELISA signal ratio,[4],31.9
WQMNHLEEWRAYAETL,phage ELISA signal ratio,[9],24.2
TQTEFYASDWWMMENV,phage ELISA signal ratio,[5],15.6
VQTDPWVGQLGDFMFV,phage ELISA signal ratio,[5],17.1
TQTSWWWSETPMFPFM,phage ELISA signal ratio,[5],3.08
IYWDWEDGYIYEHQPE,phage ELISA signal ratio,[1],18.2
EWVEWVSPWMVEHGDW,phage ELISA signal ratio,[8],17.8
PYTWYENPLWVPSPME,phage ELISA signal ratio,[8],15.2
VVNEQHGWKWMILEHE,phage ELISA signal ratio,[8],20.7
MWEWTDNPSYTIPGQQ,phage ELISA signal ratio,[2],7.86
YELSWTHTPWSHFIAT,phage ELISA signal ratio,[2],6.86
PLENPTYKDGLWWWSV,phage ELISA signal ratio,[1],24.4
VIWTWNPMAGMEAWNI,phage ELISA signal ratio,[2],5.11
WTQTEDPWEYTWLDLV,phage ELISA signal ratio,[5],17.8
PKYQFSLSAESLQWLM,phage ELISA signal ratio,[9],18.1
LWFWDVETGNAYKTQE,phage ELISA signal ratio,[1],14.1
QWMDLNDLQWTYNPWY,phage ELISA signal ratio,[2],11.2
YWFWNPEIMDAQYMPV,phage ELISA signal ratio,[1],7.02
FEWTSSPVWSDHQEHN,phage ELISA signal ratio,[2],11.5
DEWKWFDMVGTQTQTP,phage ELISA signal ratio,[8],16.8
DDMIWQWQMNPIWMMD,phage ELISA signal ratio,[2],11.5
EYKTMPWEEIMMPYNY,phage ELISA signal ratio,[6],3.85
NQLRFNPQWTVPNFRN,phage ELISA signal ratio,[6],3.31
MDGWFWDHAPHFTMDF,phage ELISA signal ratio,[9],4.23
PDLAAWRIWIMEEEQV,phage ELISA signal ratio,[9],22.4
EMWYWDAVQGVPYKQG,phage ELISA signal ratio,[1],23.9
AYYWSITLGDIVYMVD,phage ELISA signal ratio,[1],16.1
YQPDMRMQDGKWYWII,phage ELISA signal ratio,[1],20.4
GWDDQIWTWSPMYMPV,phage ELISA signal ratio,[2],19
EHLRPEMDWTYVWWEH,phage ELISA signal ratio,[2],4.35
QFIVWENEYYEHWGGK,phage ELISA signal ratio,[8],21.1
EQLWWSNPLWTEGIEE,phage ELISA signal ratio,[8],16.1
WEWSQEIWLPPHMMVD,phage ELISA signal ratio,[6],12.3
